The whole screen tested about 2,100 compounds, of which about 180 (8.6%) showed an effect of 50% or more. The entries come from a sample that favours strong results as a whole.
The molecules below were run on MOLM1 and UCSD/AML1 (averaged) (assay: cell viability relative to DMSO control (POC); higher = less growth inhibition). Details: 1 µM; 72 h.
Description: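 Primary viability screen in the 3q26 EVI1-high AML cell lines MOLM1 and UCSD/AML1 (1.5e3 cells/well, 384-well), compounds at 1 uM for 72 h. ATP CellTiter-Glo read-out given as percent of viable cells over DMSO control (POC), averaged over duplicates. DMSO was the negative control and 5 uM etoposide the positive control. This mapping covers the MicroSource Spectrum and Selleck anticancer libraries (drug names).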

Compound	cell viability
C=C[C@@]1(C)CC(=O)[C@@]2(O)[C@](C)(O1)[C@@H](O)[C@@H](O)C1C(C)(C)CC[C@H](O)[C@@]12C (stereo partly specified)	98.8%
COc1ccc(C(=O)O)c(O)c1OC	97.8%
COc1ccc([C@H]2COc3c(ccc(O)c3OC)C2)c(OC)c1O	116%
CC(C=CC(=O)NO)=CC(C)C(=O)c1ccc(N(C)C)cc1 (stereo unspecified) [Trichostatin A (TSA)]	1.52%
O=C(Cn1ccnc1[N+](=O)[O-])NCCO	94.5%
Cc1csc(-c2nnc(Nc3ccc(Oc4ncccc4-c4ccnc(N)n4)cc3)c3ccccc23)c1	51.5%
CN(C)c1ccc(C(=C2C=CC(=[N+](C)C)C=C2)c2ccc(N(C)C)cc2)cc1	0.942%
N=C1C=CC(=C(c2ccc(N)cc2)c2ccc(N)cc2)C=C1	82.5%
CCCCCCCCCCCCCc1ccco1	97.1%
C[C@H](CCC(=O)O)[C@H]1CC[C@H]2[C@@H]3CC[C@@H]4CCCC[C@]4(C)[C@H]3CC[C@]12C	98.9%
C[C@@H]1O[C@@H](O[C@H]2[C@H](O[C@H]3CC[C@@]4(C)[C@@H](CC[C@]5(C)[C@@H]4CC=C4[C@@H]6CC(C)(C)CC[C@]6(C(=O)O[C@@H]6O[C@H](CO[C@@H]7O[C@H](CO)[C@@H](O[C@@H]8O[C@@H](C)[C@H](O)[C@@H](O)[C@H]8O)[C@H](O)[C@H]7O)[C@@H](O)[C@H](O)[C@H]6O)CC[C@]45C)[C@]3(C)CO)OC[C@H](O)[C@@H]2O)[C@H](O)[C@H](O)[C@H]1O	89.5%
COCC[n+]1c2c(n(Cc3cnccn3)c1C)C(=O)c1ccccc1C2=O [YM155 (Sepantronium Bromide)]	3.93%
CC(C)CCC[C@@H](C)[C@H]1CC[C@H]2[C@@H]3CC=C4CC(=O)CC[C@]4(C)[C@H]3CC[C@]12C	87.5%
COC(=O)c1c(OC)cc2c(c1C)Oc1c(Cl)c(O)c(Cl)c(C)c1C(=O)O2	107%
OC(Cn1cncn1)(Cn1cncn1)c1ccc(F)cc1F	95.1%
Cc1c(NC(=O)OC[C@@H]2COCCN2)cn2ncnc(Nc3ccc4c(cnn4Cc4cccc(F)c4)c3)c12	119%
C=C1C2CC[C@@]3(C)[C@H](c4ccoc4)OC(=O)C[C@]13O[C@H]1CC(=O)C(C)(C)[C@H](C(O)C(=O)OC)[C@@]21C (stereo partly specified)	99.4%
CC(C)C[C@H](NC(=O)CNC(=O)c1cc(Cl)ccc1Cl)B(O)O [Ixazomib (MLN2238)]	1.39%
CC(C)C[C@H](NC(=O)CNC(=O)c1cc(Cl)ccc1Cl)B1OC(=O)C(CC(=O)O)(CC(=O)O)O1	1.16%
O=C(CNC(=O)c1ccc(Cl)cc1)NO	107%
CC(=O)Oc1ccc2c(c1)CC[C@@H]1[C@@H]2CC[C@]2(C)[C@@H](OC(C)=O)CC[C@@H]12	87.5%
